Results on 40 molecules are retold here after ChEMBL document CHEMBL1157539, “Thousands of chemical starting points for antimalarial lead identification” (Nature, 2010).

By Inhibition is commonly meant the change of the read-out against control, counted positive when it falls. High values mean strong suppression, low ones little suppression.

The test system of this test is Plasmodium falciparum. Put plainly: GSK_TCMDC: Inhibition of Plasmodium falciparum 3D7 in whole red blood cells, using parasite LDH activity as an index of growth. Test compounds present at 2uM. The class given is functional.
The molecule `O=C1Nc2cccc3c2C1(CCCN1CCC(c2c[nH]c4cc(C(F)(F)F)ccc24)CC1)CCC3` (stereo not given) came in with an Inhibition of 89%.

As for `COc1cc(OC)cc(-c2nn(-c3ccc([N+](=O)[O-])cc3C#N)c(=S)n2Cc2ccco2)c1`, the Inhibition turned out to be 100%.

`COCCNCc1cccc(-c2ccccc2CN(C(=O)c2ccc3c(c2)OCO3)c2ccc(OC)cc2)c1.O=C(O)C(F)(F)F` showed an Inhibition of 90%.

The molecule `CCCCCCNC(=O)C1Cc2c([nH]c3ccc(Br)cc23)C2(CCN(Cc3ccccc3)CC2)N1` (stereo not given) came in with an Inhibition of 100%.

`CC1CN(c2cc(=O)n(Cc3ccc(NC(=O)Nc4ccc(-c5ccccc5)cc4)cc3)cn2)CC(C)N1.O=C(O)C(F)(F)F` (stereo not given) displayed an Inhibition of 87%.

The molecule `O=C(Nc1ccc2c(c1)CCN2C1CCN(Cc2ccc(F)cc2Cl)C1)c1ccco1` (stereo not given) gave an Inhibition of 97%.

Take `CCOc1ccc(C(=O)Nc2cc(Br)c3c(c2)CNCC3)cc1C#N.Cl`: the Inhibition is recorded as 97%.

In turn, `Cc1cc(NC2CCCC2)nc(Nc2ccccc2C)n1` yielded an Inhibition of 88%.

`O=C(NC1CC1)c1cnc(N2CCC(Cc3ccccc3)CC2)c(Cl)c1.O=C(O)C(F)(F)F`: the Inhibition is listed as 96%.

In the case of `CCNc1cc(C(=O)N[C@@H](Cc2ccccc2)[C@H](O)CNC(C)CC(C)C)c(F)c(N2CCCCS2(=O)=O)c1.O=CO` (stereo not given in full), the Inhibition came to 95%.

In the case of `COc1ccc(NC(=O)/C=C/c2ccccc2Cl)cc1OCCN1CCC(N2CCCC2)CC1.O=C(O)C(=O)O`, the Inhibition was determined as 100%.

Regarding `O=C(Cc1c[nH]cn1)Nc1cccc(-c2ccc(-c3nc4cc(C(F)(F)F)ccc4[nH]3)cc2)c1`, the Inhibition is 100%.

In turn, `COC(=O)c1ccc(NC(=O)c2ccc(CCN3CCC(c4nc(COCC(F)(F)F)c(-c5ccc(F)cc5)o4)CC3)cc2)cc1` came in with an Inhibition of 89%.

Take `COc1ccc2nccc([C@@H](O)CN3CCC(NCc4cc5ccc(Cl)cc5[nH]4)CC3)c2c1.O=C(O)C(=O)O`: the Inhibition amounted to 99%.

For `O=C(O)C(F)(F)F.OCCN1CCN(Cc2ccc(-c3cccc(-c4nc5ccccc5[nH]4)c3)cc2)CC1`, the Inhibition is recorded as 96%.

With `CN(C)C=Nc1ccc(OCCCCCCOc2ccc(N=CN(C)C)cc2)cc1.Cc1ccc(S(=O)(=O)O)cc1`, the Inhibition turned out to be 100%.

`CCN(CC)CCNc1ccnc2[nH]c3ccc(C)cc3c12` showed an Inhibition of 100%.

`CC1(C)N=C(N)N=C(N)N1c1ccccc1.Cl` had an Inhibition of 98%.

`Cc1cc(N2CCCC2)nc(Nc2ccc(NC(=O)c3cccc(F)c3)cc2)n1` showed an Inhibition of 97%.

`CCOc1ccc(-c2nonc2NC(=O)c2cccs2)cc1OCC` registered an Inhibition of 100%.

The molecule `O=C(/C=C/c1ccc(Cl)c(Cl)c1)NCCCCCN1CCCN(C(=S)Nc2ccc(Cl)c(Cl)c2)CC1` gave an Inhibition of 96%.

For the molecule `Cc1nc(Nc2ccc(C)c(Cl)c2)c2c(C)noc2n1`, the Inhibition was determined as 94%.

The molecule `COc1ccc(-c2ccc(NC(=O)c3cccc(Cl)c3)c(F)c2)cc1CNC(C)C.O=C(O)C(F)(F)F` came in with an Inhibition of 93%.

`CN(C)CCN(C)Cc1cccc(-c2ccc3c(Nc4ccc(F)cc4Cl)ccnc3c2)c1` came in with an Inhibition of 100%.

Regarding `COc1ccc2ncc(F)c(CCN3CC(O)C(CNCc4ccc(F)cc4)C3)c2n1.Cl` (stereo not given), the Inhibition stood at 93%.

For the molecule `CCc1c[nH]c2c(N3CCCC3=O)cc(C(=O)N[C@@H](Cc3ccccc3)[C@H](O)CNC(C)(C)CCCC(C)C)cc12.O=CO`, the Inhibition worked out at 96%.

`CC(C)NCc1ccc(-c2ccc(-c3nc4cc(F)ccc4[nH]3)cc2)cc1.O=C(O)C(F)(F)F` yielded an Inhibition of 100%.

Regarding `CCOc1cc(C)ccc1C1CCN(CCCCNC(=O)c2ccc(-c3ccc(C(F)(F)F)cn3)cc2)CC1.Cl`, the Inhibition turned out to be 99%.

`CCNC1=NC2=C(CC(C(C)(C)C)CC2)C2(CCC(C(C)(C)C)CC2)S1.Cl` (stereo not given) showed an Inhibition of 99%.

The molecule `COc1ccc2nccc([C@@H](O)CN3CCC(NS(=O)(=O)c4cc(Br)c(Br)s4)CC3)c2c1` registered an Inhibition of 92%.

With `O=C(Nc1ccccc1F)N(CCCn1ccnc1)Cc1csc(-c2ccc(CNCc3ccccc3)cc2)n1.O=C(O)C(F)(F)F`, the Inhibition is 93%.

With `Br.COc1ccc2c(c1)CCCC2C(C)NCC(O)c1cccc(C(F)(F)F)c1` (stereo not given), the Inhibition is reported as 99%.

Consider `COc1ccc2nccc([C@@H](O)CN3CCC(NC(=O)C(c4cc5ccccc5o4)N4CCC(Cc5ccccc5)CC4)CC3)c2c1` (stereo not given in full), for which the Inhibition was 100%.

In the case of `CSc1nc2cc3c(cc2n1C(=O)c1ccc(C)cc1)OCCO3`, the Inhibition is given as 99%.

For `Cl.O=S(=O)(c1ccc(OCc2ccc(Cl)cc2)cc1)c1cc2c(cc1OCc1ccccc1)CCN(CC1CC1)CC2`, the Inhibition was 82%.

Consider `CN(C)CCN(C)Cc1ccc(-c2ccc(NS(=O)(=O)c3cccc4cccnc34)cc2)cc1.O=C(O)C(F)(F)F`, for which the Inhibition is recorded as 93%.

`FC(F)(F)c1cccc(Nc2nc(-c3ccccc3)nc3ncccc23)c1` yielded an Inhibition of 97%.

In turn, `CCc1ccc2nc(-c3ccc(F)cc3)nc(SCC(=O)Nc3sc(C)c(C)c3C#N)c2c1` displayed an Inhibition of 98%.

For the molecule `Cc1cc(C(=O)Nc2nc(-c3ccccn3)nc3ccsc23)no1`, the Inhibition came out at 98%.

In the case of `Cc1ccc(-c2noc(=O)n2CC(=O)Nc2ccccc2-c2ccccc2)cc1`, the Inhibition is listed as 100%.
